{"source": "PubChem BioAssay (NCI)", "note": "About 83,000 compounds went through this panel and 20% of them were active in at least one assay; those are over-represented in the sample as a whole.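 Testing used 96-well plates and a 48-hour single-concentration exposure. Example: -40 means 40% of the starting cells died.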 A number with no mark means an inactive call. Activity calls are given as the source filed them. How the source made its calls: active means growth percent below 10; inactive means the rest.", "data": [{"system": "786-0 renal", "assay": "NCI-60 one-dose screen, 48 h (100 = growth as untreated, 0 = no growth, -100 = all killed)", "conditions": "10 µM unless noted", "values": [{"smiles": "CS(=O)c1cccc(-c2ccc3nc(N)n(-c4ccc(C(F)(F)F)cc4)c(=O)c3c2)c1", "note": "(stereo not drawn)", "growth": "97.1%"}, {"smiles": "CCOc1ccccc1-n1c(CN2CCN(C(=O)COc3ccc(CNCCCCCCN4C5CCCC4CC(OC(=O)Nc4cc(C)ccc4OC)C5)cc3)CC2)nc2ccccc2c1=O", "note": "(stereo not drawn)", "growth": "-89.6% (active)"}, {"smiles": "O=C(O)CN1C(=O)CCC1=O", "growth": "105%"}, {"smiles": "Cc1cccc(NC(=O)CSc2nc3ccccc3[nH]2)c1", "growth": "103%"}]}, {"system": "COLO 205 colon", "assay": "NCI-60 one-dose screen, 48 h (100 = growth as untreated, 0 = no growth, -100 = all killed)", "conditions": "10 µM unless noted", "values": [{"smiles": "Cc1ccc(Cl)cc1NC(=O)c1cc2ccccc2cc1O", "growth": "1.54% (active)"}, {"smiles": "CC1SC(c2ccc(OCc3ccccc3)cc2)N(NC(=O)C(O)(c2ccccc2)c2ccccc2)C1=O", "note": "(stereo not drawn)", "growth": "30.8%"}, {"smiles": "O=c1cc(C2NNC(=S)N2)c2ccc3ccccc3c2o1", "note": "(stereo not drawn)", "growth": "104%"}, {"smiles": "Cc1ccc(Nc2nc(N)nc(CSCC(=O)NN)n2)cc1", "growth": "110%"}, {"smiles": "O=[N+]([O-])c1ccc(OCCO)cc1", "growth": "107%"}, {"smiles": "O=C(CSc1nnc(-c2ccc(NC(=O)c3cccnc3)cc2)o1)N[C@@H](Cc1ccc(O)cc1)C(=O)O", "growth": "101%"}, {"smiles": "O=C(/C=C/c1ccco1)c1ccc(Nc2nc(Nc3ccc(F)cc3)nc(Nc3ccc(Cl)cc3)n2)cc1", "growth": "35.9%"}, {"smiles": "CCOC(=O)c1c(-c2ccc(Cl)cc2)c(C#N)c(=O)n(-c2ccccc2CC)c1N", "growth": "111%"}, {"smiles": "COC(=O)[C@]12CC[C@@H](C)[C@H](C)[C@@H]1C1=CC[C@@H]3[C@@]4(C)C(C=O)=C[C@@](C)(COC(C)=O)C4=CC[C@@]3(C)[C@]1(C)CC2", "growth": "-66.5% (active)"}]}]}
